Key:
Settings in all cases: concentration: 1 μM, replicates: in singlicate; n = 1
MYLK4 = tested on: MYLK4
MYLK = tested on: MYLK
MYO3A = tested on: MYO3A
MYO3B = tested on: MYO3B
NDR1 = tested on: T1, NDR1
T1 construct: gene STK38

NDR2 = tested on: NDR2
NEK10 = tested on: NEK10
NEK11 = tested on: NEK11
NEK1 = tested on: NEK1
NEK2 = tested on: NEK2
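Further: KINOMEscan kinase panel screen.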

Row | Compound | %Inh (MYLK4) [%] | %Inh (MYLK) [%] | %Inh (MYO3A) [%] | %Inh (MYO3B) [%] | %Inh (NDR1) [%] | %Inh (NDR2) [%] | %Inh (NEK10) [%] | %Inh (NEK11) [%] | %Inh (NEK1) [%] | %Inh (NEK2) [%]
1 | O=C(NCCCN1CCCC1=O)c1cnc(NCc2cc(Cl)ccc2Cl)nc1NC1CCNCC1 | 3 | 11 | 0 | 0 | 0 | 0 | 0 | 0 | 0 | 7
2 | Fc1cccc(COc2ccc(Nc3ncnc4cc[nH]c34)cc2Cl)c1 | 8 | 10 | 4 | 29 | 24 | 8 | 0 | 0 | 0 | 12
3 | Cc1ccc(NC(=O)c2cccc(C#N)c2)cc1-c1ccc(C(=O)Nc2ccncc2)cc1 [GSK1398463] | 7 | 14 | 0 | 0 | 0 | 0 | 1 | 0 | 27 | 28
4 | Cl.Fc1ccccc1COc1ccc(Nc2ncnc3ccc(-c4nnc(C(F)(F)F)o4)cc23)cc1Cl [GW424170] | 0 | 0 | 0 | 0 | 0 | 16 | 0 | 0 | 0 | 0
5 | Cn1ccc2ncnc(Nc3ccc(Oc4cccc(Cl)c4)c(Cl)c3)c21 | 3 | 0 | 0 | 3 | 22 | 11 | 2 | 0 | 0 | 0

Source: PMC5540273 (PLoS ONE, 2017)
